# Test results as given in PubChem BioAssay (Tox21).
# Records with an inconclusive call do not appear. Entries that show only a call come without a potency. A number with no mark means an inactive call. Calls of active or inactive are those of the source. The call rests on the fitted dose curve; in most records, active means well fitted cell-killing curve with a large enough effect in the repeat runs; inconclusive means weak or mixed curves, or effect the other way; inactive means flat fitted curve, though single readings scatter.
# What was measured:
# [1] = cAMP Responsive Elements (CRE) small molecule antagonists, cell-based qHTS assay: qHTS cell viability counter screen (AID 2060913); further: nearly all actives have a fitted effect of over 40% in size
# In short: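 Cytotoxicity read in the same wells as the CRE-bla HEK293T antagonist assay: after 3 h compound with 0.25 uM NKH477 final and 2 h beta-lactamase substrate, CellTiter-Glo luminescence measured.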
# [2] = cAMP Responsive Elements (CRE) small molecule agonists, cell-based qHTS assay: qHTS cell viability counter screen (AID 2060914);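 further: viability read after 3 h of compound exposure; nearly all actives have a fitted effect of over 50% in size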
# In short: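 Cytotoxicity counter screen multiplexed with the CRE-bla reporter assay in HEK 293T cells: 3 h compound exposure at 37 °C, followed by CellTiter-Glo luminescence measured in the same wells.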
SMILES,"viability change, negative = cytotoxic [1]","activity change, negative = cytotoxicity [2]",Potency [1],Potency [2]
Cc1ccc2nc3sc(=O)sc3nc2c1,10.1% [at 18.9 µM],-6.15% [at 18.9 µM],,
NN=C(N)N,,,inactive,inactive
CC(C)N(Cc1ccccc1)C(=O)C(C)(C)C,,,inactive,inactive
N#CSCc1ccccc1,,,inactive,inactive
Cc1cc(O)ccc1Cl,,,inactive,inactive
Clc1ccc(C(Cl)(Cl)Cl)cc1Cl,,,inactive,inactive
BrCc1ccc(Br)cc1,,,inactive,inactive
Nc1nc(N)nc(Cl)n1,,,inactive,inactive
ClC(Cl)=C(Cl)C(Cl)=C(Cl)Cl,,,inactive,inactive
Cc1ccc(C)c2ccccc12,,,inactive,inactive
CCCC(C)(COC(N)=O)COC(N)=O,,,inactive,inactive
CCOC(=O)CBr,,,inactive,inactive
CNC(=O)Oc1cc(C)c(SC)c(C)c1,,,inactive,inactive
CN(C)C(=O)Nc1cccc(OC(=O)NC(C)(C)C)c1,,,inactive,inactive
O=C(O)C(O)C(O)C(=O)O (configuration not stated),,,inactive,inactive
N#CC(C#N)=C(C#N)C#N,,,inactive,inactive
CCN(CC)c1nc(C)cc(OP(=S)(OC)OC)n1,,,inactive,inactive
C=CC(=O)OCC,,,inactive,inactive
c1ccoc1,,,inactive,inactive

SMILES,"viability change, negative = cytotoxic [1]","activity change, negative = cytotoxicity [2]",Potency [1],Potency [2]
C[C@]12C=CC(=O)C=C1CC[C@@H]1[C@@H]2CC[C@@]2(C)[C@H]1CC[C@]2(C)O,,,inactive,inactive
CC1(C)[C@H](/C=C2\CCSC2=O)[C@@H]1C(=O)OCc1coc(Cc2ccccc2)c1,,,inactive,inactive
c1coc(-c2nc3ccccc3[nH]2)c1,,,inactive,inactive
Clc1nc(Cl)nc(Nc2ccccc2Cl)n1,,,inactive,inactive
O=S(=O)(Cl)c1ccccc1,,,inactive,inactive
FC(Cl)(Cl)C(F)(Cl)Cl,,,inactive,inactive
O=C(Nc1ccc2[nH]ccc2c1)c1cc2cc(F)ccc2n1Cc1cccc(F)c1,,,inactive,inactive
C=C(C)CN(CC)c1c([N+](=O)[O-])cc(C(F)(F)F)cc1[N+](=O)[O-],,,inactive,inactive
C[C@]12CC[C@H]3[C@@H](CC[C@@]45O[C@@H]4C(O)=C(C#N)C[C@]35C)[C@@H]1CC[C@@H]2O,,,inactive,inactive
Oc1cccc(Cl)c1Cl,,,inactive,inactive
C/C(=C\c1ccccc1)[N+](=O)[O-],,,inactive,inactive
CC(C)OC(=S)S,,,inactive,inactive
CCOP(=O)(OCC)OCC,,,inactive,inactive
CCNc1nc(Cl)nc(NC(C)(C)C)n1,,,inactive,inactive
Oc1ccc2[nH]cc(CCCCN3CC=C(c4ccccc4)CC3)c2c1,,,inactive,inactive
Cc1c([N+](=O)[O-])c(C)c([N+](=O)[O-])c(C(C)(C)C)c1[N+](=O)[O-],,,inactive,inactive
C[N+]1(CCC(C(N)=O)(c2ccccc2)c2ccccc2)CCCCC1,,,inactive,inactive
O=[N+]([O-])c1ccc(Nc2ccccc2)cc1,,,inactive,inactive
Cc1cc(Cl)ccc1OCCCC(=O)O,,,inactive,inactive

SMILES,"viability change, negative = cytotoxic [1]","activity change, negative = cytotoxicity [2]",Potency [1],Potency [2]
CCCCCCOC(=O)c1ccccc1C(=O)OCCCCCC,,,inactive,inactive
Cc1c(Cl)c(=O)oc2cc(OP(=O)(OCCCl)OCCCl)ccc12,,,inactive,inactive
Cc1cc2c3c(c1)C(c1ccccc1)=N[C@@H](NC(=O)c1ccncc1)C(=O)N3CC2,,,inactive,inactive
COc1cc(OC)nc(Sc2cccc(Cl)c2C(=O)O)n1,,,inactive,inactive
CCC12COCN1COC2,,,inactive,inactive
O=C(CCl)c1ccc(Cl)cc1Cl,,,inactive,inactive
N#Cc1c(Cl)cccc1Cl,,,inactive,inactive
CCCC1CCCCN1 (configuration not stated),,,inactive,inactive
C[C@H](CN1CCOCC1)C(C(=O)N1CCCC1)(c1ccccc1)c1ccccc1,,,inactive,inactive
BrCCCCBr,,,inactive,inactive
COc1ccc2[nH]cc(CCN(C(C)C)C(C)C)c2c1,,,inactive,inactive
COC(C)(C)CCC[C@H](C)C/C=C/C(C)=C/C(=O)OC(C)C,,,inactive,inactive
C#CC(C)(C)NC(=O)c1cc(Cl)cc(Cl)c1,,,inactive,inactive
O=NN1CCCC1,,,inactive,inactive
Clc1ccc(CO/N=C(\Cn2ccnc2)c2ccc(Cl)cc2Cl)c(Cl)c1,,,inactive,inactive
Oc1cc(Cl)cc(Cl)c1,,,inactive,inactive
CC(C)OC(=O)Nc1cccc(Cl)c1,,,inactive,inactive
S=C=S,,,inactive,inactive
